The structures appear in SMILES notation. Compounds without any hit were thinned out: in the full panel of roughly 83,000, 20% have a hit.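 Compound tested at a single concentration for 48 hours in 96-well plates; a percent growth value below 10 was scored as active.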 A number with no mark means an inactive call. Active and inactive are the calls of the source.

Experimental findings from PubChem BioAssay (NCI) are described below.

The subject of this assay is HL-60(TB) leukemia. As to the kind of experiment: NCI-60 one-dose screen, 48 h (100 = growth as untreated, 0 = no growth, -100 = all killed). As to conditions: 10 µM unless noted.

Take `COc1ccc(-c2nc3ccc(-c4nc5ccc(N6CCN(c7ccc(F)cc7)CC6)cc5[nH]4)cc3[nH]2)cc1OC`: the growth was 46.5%.
Take `COc1ccc2nc3ccccc3c(NCc3ccc(F)cc3)c2c1`: the growth was -34.6% (active).
With `CCSc1sc(-c2ccc(C)cc2)nc1[P+](c1ccccc1)(c1ccccc1)c1ccccc1` the figure was -47% (active); with `COc1cc(/C=C/c2c(C(C)=O)c(C)nc3ccccc23)cc(OC)c1OC`, 0.0645% (active).
To `Nn1c(SCC(=O)Nc2ccc(Cl)cc2)nnc1-c1cc(F)c(Cl)cc1Cl` belongs 84.5%; to `Nc1ncc(-c2ccc3ncnc(N4CCc5ccc(Cl)cc54)c3c2)cc1C(F)(F)F`, 22.9%; to `CN(C[C@@H]1COCCO1)S(=O)(=O)Nc1ccc2ccc3ncc(-c4cnn(C)c4)cc3c(=O)c2c1`, 48.1%.
With `S=C1SCN(Cc2ccccc2)CN1Cc1ccco1` the figure was 32%; with `COc1cc(C2CC(c3ccccc3)=NN2C=O)ccc1Oc1nc2c(c(=O)n(C)c(=O)n2C)n1C` (stereo not given), 101%; with `CN(N)c1nc2sc3c(c2c(=O)[nH]1)CCCC3`, 102%.
Consider `COc1cc(/C=C/C(=O)c2c(C)nc3ccccc3c2/C=C/c2ccc(C)cc2)cc(OC)c1OC`, for which the growth was 12.5%.
With `CCc1ccc(-c2ccc(=O)n(-c3ccc(S(N)(=O)=O)cc3)n2)cc1` the figure was -4.27% (active).
With `COc1ccc(-c2nnc3c4[nH]cnc4ncn23)c(OC)c1` the figure was 12.8%.
In the case of `Cc1nc2sc(C(=O)Nc3ccccc3)c(N)c2cc1C(=O)c1ccc(C(F)(F)F)cc1`, the growth is 99.3%.
With `CS(=O)(=O)c1ccc(-c2[nH]c3ccc(F)cc3c2/C=N/NC(N)=S)cc1` the figure was -50.2% (active); with `NNc1nc(-c2cccnc2)nc2c1sc(=S)n2-c1ccccc1`, 77.1%.
Take `CCN1CCN(c2nc(C)cc(NCc3cc(Nc4ccnc5cc(Cl)ccc45)ccc3F)n2)CC1`: the growth is -7.3% (active).
To `Nc1c(C(=O)Nc2ccccc2Cl)sc2nc3c(cc12)CN(Cc1ccccc1)CC3` belongs 75.6%; to `Oc1[nH]c2ccc(Cl)cc2c1/C=c1/ccc2c(c1)N=C(c1cc(F)cc(F)c1)N=2`, 70.1%; to `Cc1cc(=O)oc2cc(O)cc(O)c12`, 109%.
Take `C=C1C(=O)O[C@H]2[C@H]1CC/C(Cn1cc(Cn3ccc4cc(Cl)ccc43)nn1)=C\CC[C@@]1(C)O[C@@H]21`: the growth is -37.7% (active).
In the case of `COc1cc(C=O)ccc1OC1OC(COC(C)=O)C(OC(C)=O)C(OC(C)=O)C1OC(C)=O` (stereo not given), the growth is 106%.
As for `CCOC(=O)/C(=C\c1ccc2ccccc2c1)P(=O)(OCC)OCC`, the growth is 8.83% (active).
Regarding `COc1cc(OC)c(NC(=O)C(Sc2nc(C)cc(C)c2C#N)c2ccccc2)cc1Cl` (stereo not given), the growth was 94.1%.
To `CCCCOc1nc2ccccc2cc1C1CNC(=O)c2ccccc2N1` (stereo not given) belongs -8.72% (active); to `CN(C)c1ccc(C(=O)OCCCCCCl)cc1`, 76%.
As to `Clc1cccc(-c2nc(-c3cccs3)no2)c1`, the growth was 98.4%.
To `CN(C)C(=O)OCc1ccc2c(Cl)cc(Cl)c(O)c2n1` belongs 18.8%; to `c1cc(OCCN2CCCCC2)cc(-c2n[nH]c3ccc(-c4ncn[nH]4)cc23)c1`, 39%.
With `c1ccc(-c2nnc(-c3ccccn3)s2)nc1` the figure was 95.8%; with `COC(=O)c1ccc(Cn2cnc3c(N)ncnc32)cc1`, 67.6%; with `N#Cc1nc2c(S(=O)(=O)c3ccccc3)c(N)n(Cc3cccnc3)c2nc1C#N`, 53%.
`Nc1cc(O)cc(O)c1`: the growth is 98.6%.
With `CCOC(=O)c1c(/N=C2\SC(=O)/C(=C\C(=O)OC)N2NC)sc2c1CCN(C(=O)OCC)C2` the figure was 108%; with `CC(=O)N(Cc1ccccc1)c1nc2ccc(O)c(CN(C)C)c2s1`, 105%.
For `CCCCCCCCN(CCO)CCCCCCCC`, the growth was 100%.
Turning to `CC1(C)CC[C@]2(C(=O)N3CCNCC3)CC[C@]3(C)C(=CC[C@@H]4[C@@]5(C)CCC(=O)C(C)(C)[C@@H]5CC[C@]43C)[C@@H]2C1`, the growth was 102%.
To `COc1ccc(NC(=O)c2ccc3c(c2)nc(-c2cc4ccccc4[nH]c2=O)n3-c2cc(C(C)(C)C)[nH]n2)cc1` belongs 96.8%; to `COc1nc2ccccc2cc1/C=C1/C=C(c2ccccc2)NC1=O`, -8.46% (active).
With `C=C1CC[C@@H]2[C@](C)(COC(C)=O)[C@H](OC(C)=O)CC[C@@]2(C)[C@@H]1CC(Nc1ccc(S(=O)(=O)NC(C)=O)cc1)C1=CCOC1=O` (stereo not given in full) the figure was -31.1% (active).
